# According to ChEMBL document CHEMBL4513216, “Probing the Open Global Health Chemical Diversity Library for Multistage-Active Starting Points for Next-Generation Antimalarials” (ACS Infect Dis, 2020):
# Screen size: about 69,000 compounds; about 8,600 (12%) showed an effect of 50% or more. This is one part of a sample in which strong results are shown more often than they occur.
# Tested on: Plasmodium berghei
# Assay: Screen against P. berghei liver stage (PbLuc), transformed with Luciferase, at 10uM
# Assay type: functional, HepG2
# Conditions: tested at 10 uM
row,SMILES,INHIBITION [%]
1,CN(C)c1nc(CNC(=O)Nc2cccc([S+](C)[O-])c2)cs1 (stereo not drawn),12.4
2,Cc1cc(N2CCC(O)CC2)nc(C)n1,41
3,CN1CCC(N2CCC(CN(Cc3ccncc3)C3CCC3)CC2)CC1,53.8
4,Cc1cc(N2CCCN(C(=O)CSCC3CC3)CC2)ccn1,37.6
5,COCC1CN(C(=O)Cc2cccs2)Cc2nnn(C)c21 (stereo not drawn),26.3
6,Cc1cc(C)c(CNC(=O)NCC(O)c2cccc(F)c2)c(=O)[nH]1 (stereo not drawn),27.9
7,COCCN1CC(=O)N2CC[C@@H](O)C[C@H]2C1=O,10.615
8,CN(C)[C@@H]1CCN(C(=O)CC2CC2)[C@H]1Cc1cnn(C)c1,4.27
9,Cc1csc(CN2CCC3(CC2)COC(COc2ccccn2)C3)n1 (stereo not drawn),47.5
10,Cc1nc(CN2CCCC2Cn2cncn2)no1 (stereo not drawn),34.95
11,Cc1nc(C(=O)N2CCCC(c3ccc4sc(N)nc4n3)C2)co1 (stereo not drawn),5.56
12,COc1ccccc1CC(C)CC(=O)NS(=O)(=O)C(C)C (stereo not drawn),9.57
13,Cc1ccccc1-n1c(O)cc(C)c(C#N)c1=O,3.84
14,CC(C)NC(=O)N1CCN(c2ccc(Cl)nn2)C(=O)C1,37.5
15,O=C(Nc1ccc(N2CCOCC2)nc1)N1CCc2sccc2C1,-17.9
16,COCCCN1CCCC1c1noc(C2CC2)n1 (stereo not drawn),2.97
17,O=C(C1CCCC1)N1C[C@@H]2CCN(c3cnccn3)C[C@@H]2C1,16.1
18,CCN(CCn1cccn1)Cc1nc(-c2ccoc2)oc1C,-31.9
19,O=c1[nH]nc2c(S(=O)(=O)N3CCN(c4ccc(F)cc4)CC3)cccn12,39.5
20,COCCCN1CC2(CCN(C(=O)c3ccc(=O)n(C)c3)CC2)CC1=O,-14.7
21,CCC=C(C)C(=O)NCc1ccnc(OC)c1,42.3
22,O=C(COC1CCCC1)N1C[C@@H]2COC[C@]2(COc2cccnc2)C1,40.3
23,CCCS(=O)(=O)N1C[C@@H]2COC[C@@H](Cc3nc(C)no3)[C@@H]2C1,61.9

row,SMILES,INHIBITION [%]
1,COc1ccc(C(=O)N(C)Cc2cccc(C#N)c2)c(OC)c1OC,50.1
2,Cc1cc(C(=O)N2Cc3ccccc3OC3(CCOCC3)C2)nc(N)n1,52.9
3,CN(C)c1cc(CNC(=O)Nc2ccc(C#N)cc2)ccn1,22.1
4,CCN1CCC2(CCN(Cc3nccs3)CC2)C1=O,-28.8
5,Cc1cc(NC(=O)N(C)CCN2CCN(c3ccccc3)CC2)on1,35.5
6,Cc1noc(CN(C)CC2CCCN(CCc3ccc(Cl)cc3)C2)n1 (stereo not drawn),58.5
7,N#CCCN(CC(F)(F)F)C(=O)c1cc(-n2cccn2)ccn1,-13.7
8,Cc1cc(-c2cnn(CCNC(=O)Cc3ccccn3)c2C2CC2)on1,60.4
9,Cc1cc(-n2c(C)cn(CN(C)CC3CC3)c2=O)no1,-8.9
10,CCc1cnc2c(c1Nc1cccc(OC)c1)c(=O)n(C)c(=O)n2C,-31
11,O=C(NCCCO)c1cnc(-c2ccccc2)nc1O,48.5
12,CN(Cc1cccs1)C(=O)CN1C(=O)c2cc(Cl)c(Cl)cc2C1=O,14.8
13,Cc1cccc(N2CC[C@@H]3CN(Cc4csc(C)n4)CCO[C@@H]3C2)n1,66.5
14,CNC(=O)C1(CCCc2ccccn2)CN(Cc2nccn2C)C1,-40.1
15,CN1CCN(C2CCCC2)C(CCO)C1 (stereo not drawn),7.24
16,COc1cccc(CCC2CCCN(C(=O)c3ccc(=O)n(C)n3)C2)c1 (stereo not drawn),40.5
17,Cc1cc(NCCNS(C)(=O)=O)nc2cc3c(cc12)CCC3,-6.88
18,Cc1cc(F)ccc1CNCc1cccc(C(=O)N2CCCC2)c1,7.67
19,Cc1cc(C2CCCCN2C(=O)CN2C(=O)OC(C)(C)C2=O)no1 (stereo not drawn),47.2
20,O=C1C(Nc2nccn3cnnc23)CCCN1c1ccccc1Cl (stereo not drawn),24.3
21,Cc1ccc(CN2CC[C@H]3OCC[C@@H](C(=O)N4CCCCO4)[C@@H]3C2)o1,61.5
22,COCc1cncc2c1CCN(C(=O)c1cccc(C#N)c1)C2,14.9
23,CCNC(=O)N1CCC2(C1)c1ccccc1S(=O)(=O)N2CCOC (stereo not drawn),-1.15

row,SMILES,INHIBITION [%]
1,CN1[C@@H](c2ccccc2)[C@@H](C(=O)NCc2ccncc2)C[C@@]1(C)C(=O)O,39.6
2,O[C@H]1[C@H](n2cc(-c3cccnc3)nn2)c2ccccc2C12CCNCC2,31.2
3,CN(CC1CC1)c1ccc2ccc(C(=O)NC3CCCCC3)cn12,0.112
4,c1cncc(-c2ccc3c(c2)CCC32CCNCC2)c1,57.1
5,CN(C)C(=O)N1CC2(CCN(S(C)(=O)=O)CC2)c2ccccc21,-43.1
6,CCc1ccc(S(=O)(=O)Nc2ccc(F)cc2C(=O)O)s1,5.605
7,Cn1cccc1C(O)CNC(=O)c1ccc(C(F)(F)F)cc1 (stereo not drawn),-118
8,NC(=O)CN1CCCC(CCCc2ccccn2)(C(N)=O)C1 (stereo not drawn),-0.902
9,CCS(=O)(=O)NC[C@]12COC[C@H]1CN(Cc1ccsc1)C2,53.9
10,CC(C)c1ccc(C(N)c2cccs2)cc1 (stereo not drawn),75.6
11,c1coc(CN2CC[C@@H]3O[C@@H](COCc4ccncc4)CC[C@@H]32)c1,0.164
12,CCCn1ncc(CN2C[C@@H]3CCCN3C[C@@H]2CCSC)c1C,57.4
13,N[C@@H](Cc1ccccc1)c1nnc(S(=O)(=O)Cc2cccc(Cl)c2)o1,-3.73
14,Cc1ccc(N2C[C@H]3OCC[C@H]3[C@H](C(=O)NCC3CC3)C2)nn1,49.7
15,Cc1nc(COC[C@H]2CCC[C@]23CN(CC2CC2)CCO3)cs1,54.4
16,CC(C)c1ccc(-c2nonc2N)cc1,-15.2
17,Cc1ccccc1C1CCN(CCn2cc(-c3nccs3)nn2)C1 (stereo not drawn),4.15
18,Cc1nn(-c2ccccc2)cc1C(=O)N1CCCN2CCCC2C1 (stereo not drawn),51.3
19,CS(=O)(=O)CCC(=O)Nc1cc(F)ccc1OCC1CCCO1 (stereo not drawn),-14
20,O=C1CCCC2=C1C(c1ccco1)C1C(=O)NN=C1N2 (stereo not drawn),36.3
21,COc1cc(N2C[C@@H]3COC[C@@H](Cc4nnc(C)o4)[C@@H]3C2)ncn1,50.3
22,CCc1nnc(C2Cc3ccccc3CN2Cc2ncc(Cl)n2C)o1 (stereo not drawn),1.84
